Results as given in PubChem BioAssay (Tox21).
Calls of active or inactive are those of the source. Calls follow the shape of the dose curve; as a rule, active = well fitted curve in the direction sought with a large enough effect in the repeat runs; inconclusive = weak or mixed curves; inactive = flat fitted curve, though single readings scatter.

Test: qHTS assay to test for compound auto fluorescence at 590 nm (red) in HEK293 cell free culture (AID 720683)
Settings: cell-free medium autofluorescence, Ex540/Em590 red; series mostly up to 46 µM
Text: U.S. Tox21 Program National Center for Advancing Translational Sciences [NCATS] NIH Chemical Genomics Center [NCGC] U.S. Environmental Protection Agency [EPA] National Institutes of Environmental Health Sciences [NIEHS] National Toxicology Program [NTP] U.S. Food and Drug Administration [FDA] Tox21 Assay Overview: Compound auto fluorescence often interferes with screening of the compound library against various biological targets and signaling pathways. Some of these compounds may have fluorophoric properties. Such properties may interfere with the assay outputs resulting in false positives and/or negatives. To decrease such complications and ensure the compound activities are relevant in terms of biological response, the Tox21 10K compound library was screened for auto fluorescence. From the fluorophores used as reporter signals in our screening assays, the auto fluorescence equivalencies of compounds against three fluorophores have been evaluated: Triamterene, Fluorescein and Rose Bengal sodium for blue, green and red fluorescence, respectively. The fluorescence intensities were measured using Excitation/Emission wavelengths at 405/460nm, 485/535nm and 540/590nm for blue, green and red labels, respectively. This assay includes the red fluorescence data.
Tox21 Assay Protocol Summary: 5 uL of culture medium (DMEM containing 10% FBS) per well was dispensed into black wall/clear bottom 1536-well plates using a Multidrop Combi Dispenser (ThermoFisher Scientific, Waltham, MA). After 23 nL compound or DMSO vehicle was transferred into assay plate by a pintool work station (Kalypsys, San Diego, CA), fluorescence intensities in the assay plates were measured by an Envision (PerkinElmer, Shelton, CT) plate reader using three labels for measuring blue, green and red fluorescence at […] 460, 535 and 590nm respectively.

SMILES	outcome
N#CC1(N2CCCCC2)CCCCC1	inactive
CCN(CC)CCO[C@H]1CC[C@@]2(C)C(=CC[C@@H]3[C@@H]2CC[C@]2(C)C(=O)CC[C@@H]32)C1	inactive
Cc1nnc2n1-c1ccc(Cl)cc1C(c1ccccc1)=NC2	inactive
CN(C)[C@H](Cc1ccccc1)c1ccccc1	inactive
N#CC(C#N)=Cc1cc(O)c(O)c(O)c1	inactive
O=[N+]([O-])c1cc(I)c(O)c(I)c1	inactive
C[C@@H]1[C@@H]2Cc3ccc(O)cc3[C@@]1(C)CCN2CCc1ccccc1	inactive
C[C@]12CCC(=O)C[C@@H]1CC[C@@H]1[C@@H]2CC[C@@]2(C)[C@H]1CC[C@]2(C)O	inactive
O=C1C[C@@H]2OCC=C3CN4CC[C@]56c7ccccc7N1[C@H]5[C@H]2[C@H]3C[C@H]46 (tested in a mixture with another compound)	inactive
CN1CCCC(=C(c2cccs2)c2cccs2)C1	inactive
CCC1(c2ccccc2)C(=O)NC(=O)N(C(=O)c2ccccc2)C1=O (stereo not given)	inactive
CCCCCc1cc(O)c2c(c1)OC(C)(C)[C@@H]1CCC(C)=C[C@@H]21	inactive
CCC1(c2ccccc2)C(=O)NC(=O)N(C)C1=O (stereo not given)	inactive
CC(=O)Oc1ccc2c3c1O[C@H]1[C@@H](OC(C)=O)C=C[C@H]4[C@@H](C2)N(C)CC[C@@]341	inactive
CNc1ccc(C(=O)CC(O)CCC(C)C2OC(=O)CC(O)CC(=O)CC(O)CC(O)CC(O)CC(O)CC3(O)CC(O)C(C(=O)OC)C(CC(O[C@@H]4O[C@H](C)[C@@H](O)[C@H](N)[C@@H]4O)/C=C/C=C/C=C/C=C/C=C/C=C/C=C/C2C)O3)cc1 (stereo not given in full)	inactive
c1csc(C2(N3CCCCC3)CCCCC2)c1	inactive
C=C[C@H]1CN2CC[C@H]1C[C@@H]2[C@@H](O)c1ccnc2ccccc12	inactive
COC(=O)[C@]12CCC(C)(C)C[C@H]1[C@H]1C(=O)C=C3[C@@]4(C)C=C(C#N)C(=O)C(C)(C)[C@@H]4CC[C@@]3(C)[C@]1(C)CC2	inactive
COC([CH2][Hg])CNC(=O)c1ccccc1OCC(=O)O (stereo not given)	inactive
CC(C)C[C@H]1C(=O)N2CCC[C@H]2[C@]2(O)O[C@](NC(=O)[C@@H]3C[C@@H]4c5cccc6[nH]cc(c56)C[C@H]4N(C)C3)(C(C)C)C(=O)N12	inactive

SMILES	outcome
O=C(C[C@@H]1NCCC[C@H]1O)Cn1cnc2cc(Br)c(Cl)cc2c1=O	inactive
CCCCNC(C)(C)[P+](=O)O	inactive
O=S(=O)(O)c1cc(O)ccc1O	inactive
CCN1C[C@]2(COC)[C@H](O)C[C@H](OC)[C@@]34[C@@H]5C[C@@]6(O)[C@H](OC(=O)c7ccccc7)[C@@H]5[C@@](OC(C)=O)([C@@H]([C@H](OC)[C@H]23)[C@@H]14)[C@@H](O)[C@@H]6OC	inactive
CN(C)CCCCCCN(C)C (tested in a mixture with another compound)	inactive
C[C@H]1CC[C@]2(NC1)O[C@H]1C[C@H]3[C@@H]4CC[C@H]5C[C@@H](O[C@@H]6O[C@H](CO)[C@H](O[C@@H]7O[C@H](CO)[C@@H](O)[C@H](O[C@@H]8OC[C@@H](O)[C@H](O)[C@H]8O)[C@H]7O[C@@H]7O[C@H](CO)[C@@H](O)[C@H](O)[C@H]7O)[C@H](O)[C@H]6O)CC[C@]5(C)[C@H]4CC[C@]3(C)[C@H]1[C@@H]2C	inactive
CC1(C)S[C@@H]2[C@H](N)C(=O)N2[C@H]1C(=O)O	inactive
CCOC(=O)C1(c2ccccc2)CCCN(C)CC1 (stereo not given)	inactive
C#CC(C)(O)CC (stereo not given)	inactive
CC(C)CCC(=O)O[C@H]1CC[C@H]2[C@@H]3CCC4=CC(=O)CC[C@]4(C)[C@H]3CC[C@]12C	inactive
CN[C@@]1(c2ccccc2Cl)CCCCC1=O	inactive
CCC/C=C/C=C/C(=O)O[C@H]1/C(=C/C(=O)OC)C[C@H]2C[C@H]([C@@H](C)O)OC(=O)C[C@H](O)C[C@@H]3C[C@H](OC(C)=O)C(C)(C)[C@](O)(C[C@@H]4C/C(=C/C(=O)OC)C[C@H](/C=C/C(C)(C)[C@]1(O)O2)O4)O3	inactive
S=C(S)N1CCNCC1	inactive
C[C@@H]1[C@@H]2Cc3ccc(O)cc3[C@@]1(C)CCN2CC1CC1	inactive
CCCCCCCCCC(=O)O[C@H]1CC[C@H]2[C@@H]3CCC4=CC(=O)CC[C@]4(C)[C@H]3CC[C@]12C	inactive
CC(C)(O)[C@@H]1[C@H]2OC(=O)[C@@H]1[C@]1(O)C[C@H]3O[C@]34C(=O)O[C@H]2[C@]14C	inactive
OCC(c1ccc(Cl)cc1)c1ccc(Cl)cc1	inactive
O=C1Nc2ccc(Cl)cc2C(c2ccccc2Cl)=NC1O (stereo not given)	inactive
CC(C)=CCN1CC[C@]2(C)c3cc(O)ccc3C[C@H]1[C@H]2C	inactive
CC(=O)OO	inactive
